Values joined by “and” are separate entries in the source; they are usually repeats but may differ in a detail not shown here. Identical values can stand only once. About 83,000 compounds went through this panel and 20% of them were active in at least one assay; those are over-represented in the sample as a whole.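 Assay: single dose, 48 h. Readout: percent growth (0 = no net growth; negative = cell death). Active: <10.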 Unmarked numbers belong to inactive results. Active and inactive are the calls of the source.
tested on: PC-3 prostate; test: NCI-60 one-dose screen, 48 h (100 = growth as untreated, 0 = no growth, -100 = all killed); settings: 10 µM unless noted

| Structure (SMILES) | growth |
| --- | --- |
| CCc1ccccc1-c1nc(CN[C@@H]2C[C@@H]3C[C@H]([C@H]2C)C3(C)C)c(C)o1 | -54.3% (active) |
| Cc1ccccc1Nc1nnc(-c2c[nH]c3ccccc23)o1 | 37.6% |
| Cc1ccc(/C=C/C(=O)c2ccc(S(=O)(=O)NCCNc3nc(N(C)C)nc(N4CCOCC4)n3)cc2)cc1 | 57.4% |
| COC(=O)c1c(C(=O)OC)c2ccc3c4ccccc4ccc3n2c1C(=O)C(C)Br (stereo not drawn) | 47.1% |
| COc1cc(CNC(=O)C[C@H](C)CCC=C(C)C)ccc1OCc1cn(-c2ccc(Cl)cc2Cl)nn1 | 85% |
| Cc1cc(C(NC(=O)C2CC3(CC(Nc4cccc5c4C(=O)N(C4CCC(=O)NC4=O)C5=O)C3)C2)c2ccc3c(c2)OC(F)(F)O3)c(O)c2ncccc12 (stereo not drawn) | 17.8% |
| O=C(CSc1nnc(-c2ccc(-c3nc4ccc(Cl)cc4[nH]3)cc2)o1)Nc1ccc(Br)cc1 | -29.1% (active) |
| COc1ccc(-c2nc3ccccc3n2CC(=O)N=Nc2c(O)[nH]c3ccc(OC)cc23)cc1 | 64.8% |
| Nc1cccc(-n2c(COc3ccc(I)cc3)nc3ccccc32)c1 | 63.9% and 104% |
| COC(=O)c1cc(C(=O)C(Br)Br)n2c1ccc1c3ccccc3ccc12 | 56.3% |
| O=C(NN1C(=O)/C(=C/C=C/c2ccc([N+](=O)[O-])o2)SC1=S)c1ccc([N+](=O)[O-])cc1 | -72.5% (active) |
| Cc1ccc2nc(NC(=O)Nc3cccc(Cl)c3)sc2c1 | 92.4% |
| O=C1/C(=C/c2cccc3c2OCO3)Cc2c(F)cc(Br)cc21 | 107% |
| CC(C)(C)C(=O)C1CC(C#N)=C2C=Cc3c(ccc4ccccc34)N21 (stereo not drawn) | 80% |
| Cc1ccc(C(=O)Nc2cc(-c3ccncc3)cc(C(F)(F)F)c2)cc1C#Cc1cnc2cccnn12 | 75.1% |
| CCOc1ccc(-c2cc(-c3cc(C(C)C)c(O)cc3C)nn2-c2ccc(S(N)(=O)=O)cc2)cc1 | 42.4% |
| N#Cc1ccc(C(=O)CSc2nc3c(c(Nc4ccc(S(N)(=O)=O)cc4)n2)CCC3)cc1 | 65.3% |
| COc1ccc2c(c1)C(Sc1ccc(Cl)cc1)c1c(nc(N)c(C#N)c1N)O2 (stereo not drawn) | 20% |
| Fc1ccccc1CNc1nc(SCCN2CCOCC2)nc2c1cnn2CC(Cl)c1ccc(Br)cc1 (stereo not drawn) | 30.3% |

| Structure (SMILES) | growth |
| --- | --- |
| COc1ccc(-c2nnc3c(/C=C/c4ccc(Br)cc4)nc4ccccc4n23)cc1 | 86.4% |
| Cc1nn(-c2ccccc2)c2ncn(CC(=O)N/N=C/c3ccccc3O)c(=O)c12 | 43.3% |
| CCOC(=O)c1ccc(NC(=S)NC(=O)c2cccc(NC(=O)c3ccc(C)cc3)c2)cc1 | 77.5% |
| COc1cc(/C=C/C(=O)c2cnn(-c3cc(=O)[nH]c4ccc(Cl)cc34)c2C)cc(OC)c1OC | -26.9% (active) |
| Cc1[nH]nc2ccc3nc(-c4cnn(CCO)c4)c4c(c3c12)CCCC4 | 40.4% |
| CCC1(OC(=O)c2ccccc2SSCCOC(=O)CCCCC2SCC3NC(=O)NC32)C(=O)OCc2c1cc1n(c2=O)Cc2cc3ccccc3nc2-1 (stereo not drawn) | 37.4% |
| CN(C)c1nc(NCCNS(=O)(=O)c2ccc(C(=O)/C=C/c3ccc(Cl)cc3)cc2)nc(N2CCOCC2)n1 | 21.1% |
| C[C@@H]1CN(c2ccc3ncc(C#Cc4cncc(C(=O)Nc5ccc(CN6CCN(C)CC6)c(C(F)(F)F)c5)c4)n3n2)C[C@@H](C)O1 | -54.9% (active) |
| O=C1Nc2ccccc2/C1=C\c1ccc(OCC(=O)c2ccc(Br)cc2)cc1 | 62.4% |
| COc1ccc(NC(=O)NN2C(=O)c3ccccc3N(C)C2c2ccc(OC)cc2)cc1 (stereo not drawn) | 89.2% |
| COc1ccc2c(c1)N=c1c-2cc2c(O)[nH]c(=S)n2c1=O | 37.7% |
| CCC(=O)c1c2c(c3ccc4c5ccccc5ccc4n13)C(=O)c1ccccc1C2=O | 77.1% |
| CC1=C(C(=O)Nc2ccccc2)C(c2cccc(Cl)c2Cl)n2c(nc3ccccc32)N1 (stereo not drawn) | 18.1% |
| COc1cc(/C=N/NC(=O)c2ccc(OCc3nc4ccc(C)cc4[nH]3)cc2)cc(OC)c1OC | 49.7% |
| Cc1ccc(C2CC(c3ccc(NC(=S)Nc4ccccc4)cc3)=NN2c2ccc(S(N)(=O)=O)cc2)cc1 (stereo not drawn) | 7.16% (active) |
| Nc1cc2ccccc2c(=O)n1NC(=O)c1ccc(Br)cc1 | 95.3% |
| COc1cc(C2CC(c3ccc(S(=O)(=O)NCCNc4nc(N(C)C)nc(N5CCOCC5)n4)cc3)=Nc3c(N)nc(N)nc3N2)cc(OC)c1OC (stereo not drawn) | 96.3% |
| Cn1cc(-c2cc(N)n3nc(-c4c[nH]c5ccccc45)cc3n2)c2ccccc21 | -50.2% (active) |
| COc1ccc2[nH]c(=O)c(CSc3ccccc3Nc3nccc(-c4ccc(C(F)(F)F)cc4)n3)cc2c1 | 3.44% (active) |
